Results on 50 compounds are retold here after PubChem BioAssay AID1456 (Vanderbilt High Throughput Screening Facility, 2008).

Structures are written as SMILES. Screen size: about 190,000 compounds; about 4,100 (2.2%) were called active. The list comes from a sample in which actives are over-represented; it also holds similar structures and randomly drawn compounds. Unmarked numbers belong to inactive results.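 How the source made its calls: active means thallium flux slope and its plate-corrected score both differing from the plate sample mean at a set confidence after two filtering rounds, in either direction; inactive means the rest.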

This experiment deals with Solute carrier family 12 member 5 (Homo sapiens) (UniProt Q9H2X9). The experiment in a line: modulation of human KCC2 ion transport – cell-based, HEK293 KCC2, FluoZin-2 fluorescence, MLSMR, primary screen (AID 1456).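 Further: slope of fluorescence scaled to starting intensity during 10 to 20 s after thallium.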 The following applies: KCC2 cells, thallium flux FluoZin-2 fluorescence; at 10 µM.
Sequence of Solute carrier family 12 member 5 (Homo sapiens) (Q9H2X9 whole entry, looked up): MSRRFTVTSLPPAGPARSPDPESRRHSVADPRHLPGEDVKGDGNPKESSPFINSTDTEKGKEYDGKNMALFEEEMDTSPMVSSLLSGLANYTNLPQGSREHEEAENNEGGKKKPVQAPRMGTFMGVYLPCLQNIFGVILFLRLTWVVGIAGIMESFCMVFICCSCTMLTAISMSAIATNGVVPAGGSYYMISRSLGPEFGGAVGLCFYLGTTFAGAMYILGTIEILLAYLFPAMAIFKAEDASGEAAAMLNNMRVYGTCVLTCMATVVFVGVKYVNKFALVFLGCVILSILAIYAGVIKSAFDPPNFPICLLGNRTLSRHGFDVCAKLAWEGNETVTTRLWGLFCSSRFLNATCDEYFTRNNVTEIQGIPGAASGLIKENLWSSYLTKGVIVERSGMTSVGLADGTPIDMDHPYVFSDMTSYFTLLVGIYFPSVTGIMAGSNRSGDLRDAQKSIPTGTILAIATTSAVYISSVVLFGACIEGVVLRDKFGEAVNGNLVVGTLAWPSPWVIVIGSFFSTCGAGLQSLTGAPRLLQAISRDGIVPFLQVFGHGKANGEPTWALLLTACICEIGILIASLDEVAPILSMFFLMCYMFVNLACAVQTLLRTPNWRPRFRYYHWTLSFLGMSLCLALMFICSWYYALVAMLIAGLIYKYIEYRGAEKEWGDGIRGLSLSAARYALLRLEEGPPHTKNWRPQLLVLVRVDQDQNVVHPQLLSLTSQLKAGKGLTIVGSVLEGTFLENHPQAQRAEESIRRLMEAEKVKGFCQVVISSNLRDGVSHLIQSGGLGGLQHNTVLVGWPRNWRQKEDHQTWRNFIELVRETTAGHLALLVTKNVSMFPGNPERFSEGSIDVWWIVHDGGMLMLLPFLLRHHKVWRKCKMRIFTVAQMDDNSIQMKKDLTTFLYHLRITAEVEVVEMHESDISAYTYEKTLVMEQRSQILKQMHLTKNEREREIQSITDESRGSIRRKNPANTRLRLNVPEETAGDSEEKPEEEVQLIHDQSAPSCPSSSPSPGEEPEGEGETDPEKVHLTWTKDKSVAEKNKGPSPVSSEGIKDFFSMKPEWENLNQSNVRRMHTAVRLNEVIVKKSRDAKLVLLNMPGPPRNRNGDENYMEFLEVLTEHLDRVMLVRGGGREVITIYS
As for `COC(=O)c1cc2c(N)c(C(=O)c3ccc(Cl)cc3)sc2nc1C(OC)OC`, the B-score of Tl+ flux slope (higher = more flux/activation; lower = inhibition) was 0.11.

Consider `C/C=C/C(=O)Nc1ccc(N2CCN(c3ccc(C(F)(F)F)cn3)CC2)nc1`, for which the B-score of Tl+ flux slope (higher = more flux/activation; lower = inhibition) is -0.115.

As to `S=c1nc(C23CC4CC(CC(C4)C2)C3)nc2sccn12`, the B-score of Tl+ flux slope (higher = more flux/activation; lower = inhibition) is 2.46.

On to `Cc1onc(-c2ccc(Cl)cc2)c1-c1ccnn1S(=O)(=O)c1ccc(Cl)cc1`, for which the B-score of Tl+ flux slope (higher = more flux/activation; lower = inhibition) was 0.0713.

`Cc1cccc(NC(=S)Nc2ccc(Br)cc2)c1`: the B-score of Tl+ flux slope (higher = more flux/activation; lower = inhibition) is 0.311.

With `CC1CCCCN1S(=O)(=O)c1ccc(C(=O)Nc2nnc(-c3cccs3)o2)cc1` (stereo not given), the B-score of Tl+ flux slope (higher = more flux/activation; lower = inhibition) is 6.64 (active).

With `CC1CN(/C=C/C(=O)C(F)(F)F)CC(C)O1` (stereo not given), the B-score of Tl+ flux slope (higher = more flux/activation; lower = inhibition) is 1.01.

Turning to `Cn1c(=O)c2c(nc(NCc3ccccc3)n2CC(N)=O)n(C)c1=O`, the B-score of Tl+ flux slope (higher = more flux/activation; lower = inhibition) was 0.178.

Take `CCN(CC)CCn1c(=S)[nH]c2ncccc2c1=O`: the B-score of Tl+ flux slope (higher = more flux/activation; lower = inhibition) was 0.847.

In the case of `CCCNc1ncnc2sc(C)c(C)c12`, the B-score of Tl+ flux slope (higher = more flux/activation; lower = inhibition) is -0.897.

With `O=C(NCCCN1CCOCC1)c1ccc(N2CCCC2)c([N+](=O)[O-])c1`, the B-score of Tl+ flux slope (higher = more flux/activation; lower = inhibition) is -0.0166.

Take `COc1ccc(C(=O)NN(C)c2nc(-c3ccccc3)cc(C)c2S(C)(=O)=O)cc1`: the B-score of Tl+ flux slope (higher = more flux/activation; lower = inhibition) was -2.92 (active).

Regarding `CC(CC(=O)Nc1cc(C(F)(F)F)ccc1Cl)c1ccccc1` (stereo not given), the B-score of Tl+ flux slope (higher = more flux/activation; lower = inhibition) is -1.96.

`COc1cc([N+](=O)[O-])ccc1NC(=S)N1CCN(c2ccccn2)CC1`: the B-score of Tl+ flux slope (higher = more flux/activation; lower = inhibition) is -1.11.

On to `O=C(Nc1ccccc1)N1CCN(Cc2ccccc2)CC1`, for which the B-score of Tl+ flux slope (higher = more flux/activation; lower = inhibition) is -0.481.

As for `Cc1cs/c(=N\N=C\c2ccc(O)cc2)n1Cc1ccco1`, the B-score of Tl+ flux slope (higher = more flux/activation; lower = inhibition) is -4.66 (active).

With `O=C(Nc1ccc2oc(-c3ccc4ccccc4c3)nc2c1)c1cccs1`, the B-score of Tl+ flux slope (higher = more flux/activation; lower = inhibition) is 0.746.

`CCOC(=O)C1=NN(c2ccc(Cl)cc2)/C(=C/C2=NCCc3cc(OC)c(OC)cc32)S1`: the B-score of Tl+ flux slope (higher = more flux/activation; lower = inhibition) is 1.05.

With `COc1cccc(-n2c(=S)[nH]c3c(oc4ccccc43)c2=O)c1`, the B-score of Tl+ flux slope (higher = more flux/activation; lower = inhibition) was -2.03.

In the case of `O=C(Nc1cccnc1)c1cc([N+](=O)[O-])ccc1Cl`, the B-score of Tl+ flux slope (higher = more flux/activation; lower = inhibition) was -0.0312.

For `COc1ccc(OCC(O)CNCCNc2nccc(C(F)(F)F)n2)cc1` (stereo not given), the B-score of Tl+ flux slope (higher = more flux/activation; lower = inhibition) was 0.542.

`C=CCN(C(=O)Nc1ccc2c(c1)nc(C)n2C)c1ccccc1`: the B-score of Tl+ flux slope (higher = more flux/activation; lower = inhibition) was -0.205.

As for `O=S(=O)(c1ccc(F)cc1)N1CCN(C(=S)NC2CCCC2)CC1`, the B-score of Tl+ flux slope (higher = more flux/activation; lower = inhibition) is -0.0466.

With `CC(C)n1cnc2c(Nc3cccc(Cl)c3)nc(N(CCO)CCCO)nc21`, the B-score of Tl+ flux slope (higher = more flux/activation; lower = inhibition) is -2.56 (active).

In the case of `N=c1c2c3c(sc2ncn1N)CCCC3`, the B-score of Tl+ flux slope (higher = more flux/activation; lower = inhibition) is 1.3.

Turning to `COCCCNC(=S)NC(=O)c1ccccc1`, the B-score of Tl+ flux slope (higher = more flux/activation; lower = inhibition) is 1.23.

As for `CN1CCN(c2ccc(S(=O)(=O)N3CCOCC3)cc2NC(=O)CCc2ccccc2)CC1`, the B-score of Tl+ flux slope (higher = more flux/activation; lower = inhibition) is 0.193.

For the compound `Cc1cc(NC(=O)OC(C)C)ccc1-c1ccc(NC(=O)OC(C)C)cc1C`, the B-score of Tl+ flux slope (higher = more flux/activation; lower = inhibition) was -0.761.

Regarding `CC(=O)Nc1nc(C)c(-c2csc(Nc3ccc(S(N)(=O)=O)cc3)n2)s1`, the B-score of Tl+ flux slope (higher = more flux/activation; lower = inhibition) was 0.404.

With `NS(=O)(=O)c1ccc(NC2=CC(c3ccc(F)cc3)N(c3ccc(S(N)(=O)=O)cc3)C2=O)cc1` (stereo not given), the B-score of Tl+ flux slope (higher = more flux/activation; lower = inhibition) was -4.18.

Consider `CN(C)c1ccc(/C=C/C(=O)c2ccc(O)cc2)cc1[N+](=O)[O-]`, for which the B-score of Tl+ flux slope (higher = more flux/activation; lower = inhibition) is -1.51.

Turning to `O=C(Nc1nnc(-c2ccco2)o1)c1ccc(S(=O)(=O)N2CCOCC2)cc1`, the B-score of Tl+ flux slope (higher = more flux/activation; lower = inhibition) was -0.75.

In the case of `Cc1nnc(SCC(=O)N2CCc3ccccc3C2)s1`, the B-score of Tl+ flux slope (higher = more flux/activation; lower = inhibition) is 0.173.

`Cc1cccc(NC(=O)c2ccc([N+](=O)[O-])o2)c1`: the B-score of Tl+ flux slope (higher = more flux/activation; lower = inhibition) was -0.0536.

For `NS(=O)(=O)c1ccc(NC(=S)NC(=O)c2cccnc2)cc1`, the B-score of Tl+ flux slope (higher = more flux/activation; lower = inhibition) was 1.98 (active).

For `CCOC(=O)c1c(C)oc(C)c(C(=O)OCC)c1=O`, the B-score of Tl+ flux slope (higher = more flux/activation; lower = inhibition) is -0.18.

As for `O=C(O)c1ccc(/C=N/Nc2nc(N3CCCCC3)nc(N3CCCCC3)n2)cc1`, the B-score of Tl+ flux slope (higher = more flux/activation; lower = inhibition) was -1.4.

For the compound `Cc1cc(C(=O)CSc2nc(N)cc(=O)[nH]2)c(C)n1Cc1ccco1`, the B-score of Tl+ flux slope (higher = more flux/activation; lower = inhibition) is -0.287.

As to `CCn1c(O)c(N=NC2=NC(=O)CS2)c2cc(C)ccc21`, the B-score of Tl+ flux slope (higher = more flux/activation; lower = inhibition) is 8.24 (active).

`O=C(Nc1nnc(-c2ccc(Cl)cc2)o1)c1ccccc1Br`: the B-score of Tl+ flux slope (higher = more flux/activation; lower = inhibition) was 35.2 (active).

Regarding `O=C(Cn1cnc2c(nnn2Cc2ccc(F)cc2)c1=O)NCc1ccc2c(c1)OCO2`, the B-score of Tl+ flux slope (higher = more flux/activation; lower = inhibition) was -2.61 (active).

For the compound `CCOC(=O)c1nnn2c1nc(N1CCN(c3ccccc3)CC1)c1ccccc12`, the B-score of Tl+ flux slope (higher = more flux/activation; lower = inhibition) was -2.78.

Consider `CC(NC(=O)C(=O)Nc1nccs1)c1ccccc1` (stereo not given), for which the B-score of Tl+ flux slope (higher = more flux/activation; lower = inhibition) is 2.74.

With `CC(C)C1Nc2c(C(=O)O)cccc2C(Nc2ccccc2C(=O)O)C1(C)C` (stereo not given), the B-score of Tl+ flux slope (higher = more flux/activation; lower = inhibition) is -7.13 (active).

On to `CCOC(=O)c1c(C)[nH]c(C)c1C(=O)CSc1nc(N)cc(N)n1`, for which the B-score of Tl+ flux slope (higher = more flux/activation; lower = inhibition) was 6.26 (active).

Consider `NS(=O)(=O)c1ccc(NS(=O)(=O)/C=C/c2ccccc2)cc1`, for which the B-score of Tl+ flux slope (higher = more flux/activation; lower = inhibition) was 0.851.

Turning to `CCC1=C/C(=C\c2ccc3c(c2)OCO3)C(=O)S1`, the B-score of Tl+ flux slope (higher = more flux/activation; lower = inhibition) is -8.87 (active).

For `Cn1c(=O)cc(OCC(=O)N2CCN(c3ccccc3F)CC2)c2ccccc21`, the B-score of Tl+ flux slope (higher = more flux/activation; lower = inhibition) was -0.0376.

Take `Nc1c(C(=O)NCc2ccccc2)nnn1Cc1cccc(Cl)c1`: the B-score of Tl+ flux slope (higher = more flux/activation; lower = inhibition) was -1.02.

As to `COCCCNC(=O)c1ccc2c(c1)ncn2-c1ccccc1OC`, the B-score of Tl+ flux slope (higher = more flux/activation; lower = inhibition) was -0.0358.
